Experimental data published in PubChem BioAssay (EPA / NIEHS).
Several values for one entry are separate records, joined by “and”; a condition that tells them apart may be missing. Equal values may be shown once. Results filed as inconclusive are left out. The source holds several records for some structures; these can differ, active in one and inactive in another. Activity calls are given as the source filed them. The calls were made as follows, unless noted: active = hit-call score of the fitted dose curve at least 0.9, where 1 is the maximum; inactive = score below 0.9.

Tests used:
[1] = IUF_NPC1b_proliferation_BrdU_72hr: Leibniz Research Institute for Environmental Medicine (IUF) 72-hour Neural Progenitor Cell Bromodeoxyuridine (BrdU) Proliferation Assay (NPC1b) (AID 2284207)
Summary of the method: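 BrdU luminescence ELISA quantified DNA synthesis over the last 16 h of a 72 h exposure, fitted against DMSO. Primary hNPC spheres from gestational week 16-19 cortex grown with EGF/FGF at 37C, pH 7.2-7.6.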

[2] = IUF_NPC1a_proliferation_area_72hr: Leibniz Research Institute for Environmental Medicine (IUF) 72-hour Neural Progenitor Cell Proliferation Area Assay (NPC1a) (AID 2284208)
Summary of the method: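 Proliferation read as increase in sphere area by phase-contrast imaging over 72 h continuous compound exposure (no renewal) of hNPC spheres grown with EGF/FGF at 37C, 5% CO2. Growth-factor withdrawal served as positive control; DMSO as baseline.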

[3] = IUF_NPC1_viability_72hr: Viability Assessment at 72 hours in the Leibniz Research Institute for Environmental Medicine (IUF) Neural Progenitor Cell Proliferation Assay (NPC1) (AID 2284209)
Summary of the method: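 Each well receives one 0.3 mm progenitor sphere from fetal brain cortex; test chemical is added at plating and left three days. Viability comes from alamar blue fluorescence, multiplexed with LDH and BrdU readouts in the same well.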

[4] = CCTE_Mundy_HCI_Cortical_Synap_Neur_Matur_NeuriteSpotCountPerNeuriteLength: CCTE's Synaptogenesis and Neurite Maturation Assay in rat cortical cells for Neurite Spot Count per Neurite Length, Mundy Lab (AID 2284210)
Summary of the method: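 Rat primary cortical cultures, AraC added at DIV 5 to suppress glia; chemical exposure from DIV 7 to DIV 12. Fixed cells stained for MAP2 and synaptophysin plus Hoechst; synaptophysin puncta per neurite length quantified by high-content imaging, relative to DMSO.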

[5] = CCTE_Mundy_HCI_Cortical_Synap_Neur_Matur_BPCount: CCTE's Synaptogenesis and Neurite Maturation Assay in rat cortical cells for Branch Point Count, Mundy Lab (AID 2284211)
Summary of the method: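 Branch point number is quantified by automated imaging of fluorescently labelled neurites and synapses in rat primary cortical neurons exposed from DIV 7 to DIV 12. Activity is analysed relative to DMSO negative control.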

[6] = CCTE_Mundy_HCI_Cortical_NOG_NeuriteCount: CCTE's Neurite Outgrowth Assay in rat cortical cells for Neurite Count, Mundy Lab (AID 2284212);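 also: cells fixed about two days after chemical exposure began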
Summary of the method: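 Neurite number per cell from high-content imaging of betaIII-tubulin immunostaining, with Hoechst nuclear counterstain.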

[7] = CCTE_Mundy_HCI_Cortical_NOG_NeuriteLength: CCTE's Neurite Outgrowth Assay in rat cortical cells for Neurite Length, Mundy Lab (AID 2284213)
Summary of the method: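 Neurite length was read by high-content imaging of βIII-tubulin-labelled neurites in rat primary cortical cultures. Activity was fitted relative to DMSO.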

[8] = CCTE_Mundy_HCI_Cortical_Synap_Neur_Matur_NeuriteLength: CCTE's Synaptogenesis and Neurite Maturation Assay in rat cortical cells for Neurite Length, Mundy Lab (AID 2284214)
Summary of the method: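 Neurite length in rat primary cortical cultures is imaged after MAP2, synaptophysin and Hoechst staining. Dosing starts DIV 7, ending DIV 12; DMSO serves as negative control and baseline.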

[9] = CCTE_Mundy_HCI_Cortical_Synap_Neur_Matur_NeuriteSpotCountPerNeuron: CCTE's Synaptogenesis and Neurite Maturation Assay in rat cortical cells for Neurite Spot Count per Neuron Count, Mundy Lab (AID 2284215)
Summary of the method: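 High-content imaging counts synaptophysin puncta along MAP2-labelled neurites per neuron after chemical exposure of rat cortical cells from DIV 7 to termination at DIV 12 (AraC added DIV 5). Loss of signal relative to DMSO.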

[10] = CCTE_Mundy_HCI_Cortical_Synap_Neur_Matur_SynapseCount: CCTE's Synaptogenesis and Neurite Maturation Assay in rat cortical cells for Synapse Count, Mundy Lab (AID 2284218)
Summary of the method: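 Synapse count per neuron is measured in rat cortical neurons exposed to chemicals between DIV 7 and DIV 12, with glial growth arrested by AraC at DIV 5. Synaptophysin and MAP2 staining is imaged automatically; activity is fitted relative to DMSO.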

[11] = CCTE_Mundy_HCI_Cortical_Synap_Neur_Matur_NeuriteCount: CCTE's Synaptogenesis and Neurite Maturation Assay in rat cortical cells for Neurite Count, Mundy Lab (AID 2284222);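 also: exposure from day 7 to day 12 in vitro with readout at day 12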
Summary of the method: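 Primary rat cortical cells were plated, treated with AraC at DIV 5, then exposed to chemicals from DIV 7 through DIV 12. After fixation and immunostaining for MAP2 and synaptophysin, imaging quantified neurites, with DMSO as the negative control.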

[12] = CCTE_Mundy_HCI_Cortical_Synap_Neur_Matur_CellBodySpotCount: CCTE's Synaptogenesis and Neurite Maturation Assay in rat cortical cells for Cell Body Spot Count, Mundy Lab (AID 2284223)
Summary of the method: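 High-content imaging counts synaptophysin puncta on neuronal cell bodies per neuron after MAP2/synaptophysin immunostaining. Rat primary cortical cells, glia arrested with AraC at DIV 5, were exposed DIV 7–12; signal decrease measured against DMSO.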

[13] = CCTE_Mundy_HCI_hNP1_Pro_ResponderAvgInten: CCTE's Proliferation Assay in human neuroprogenitor cells, Mundy Lab (AID 2284224; active = hit-call score of the fitted dose curve at least 0.9, where 1 is the maximum;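 also: human neural progenitor cells hNP1 derived from WA09 embryonic stem cells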)
Summary of the method: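 Proliferation read as average intensity of BrdU-positive cells, imaged at 26.25 h post-dosing: chemical exposure started after 40–44 h culture, BrdU during final 4 h, paraformaldehyde fixation. Positive-direction fit relative to DMSO.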

[14] = TAMU_PeakParms_SingleDonor1434_Chronotropy: Texas A&M University (TAMU) 1.5-hr Human Induced Pluripotent Stem Cell (iPSC)-derived Cardiomyocytes Calcium (Ca+2) Flux Assay for Cardiotoxicity: Chronotropy (changes in peak frequency) (AID 2284217); conditions: actives raise or lower the signal
Summary of the method: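 iPSC-CMs, donor 1434; 4 conc (0.2–100 uM), 0.5% v/v DMSO, 90 min, 37C/5% CO2; Ca2+ flux fluorescence → peak.freq.avg; peak.freq.avg = 0 dropped; bidirectional fit vs DMSO; EC05 POD.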

[15] = BSK_BT_PBMCCytotoxicity: PBMC Cytotoxicity Assessment in the BioMAP Diversity Plus: BT Assay (AID 2284225); conditions: primary human B cells with PBMC;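 also: PBMC viability measured by Alamar Blue dye reduction fluorescence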
Summary of the method: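 75,000 cells/well; cpd 1 h → SEB + TSST-1 (20 ng/mL final each) → 90 h → Alamar Blue 6 h → fluor. 546/580 nm. DMSO = neg. control/baseline.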

[16] = read-out: Secreted IgG (sIgG), gene 3500; test: BSK_BT_sIgG: BioMAP Diversity Plus: BT Assay for Secreted IgG (sIgG) Biomarker Activity (AID 2284226); conditions: primary human B cells with PBMC
Summary of the method: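 Secreted IgG from a human primary B cell–PBMC co-culture was measured by ELISA 24 hours after dosing, with DMSO defining baseline activity.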

[17] = read-out: Interleukin 6 (IL6), IL6 (gene 3569); test: BSK_BT_xIL6: BioMAP Diversity Plus: BT Assay for Interleukin 6 (IL6) Biomarker Activity (AID 2284228); conditions: primary human B cells with PBMC
Summary of the method: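 Secreted IL-6 in the primary human B cell plus PBMC system, measured by Luminex at 24 h post-chemical, DMSO as baseline. Alamar Blue viability: 75,000 cells/well, chemical 1 h before SEB/TSST-1 (20 ng/mL each), 90 h, then 6 h dye.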

[18] = CCTE_Mundy_HCI_hN2_NOG_NeuriteCount: CCTE's Neurite Outgrowth Assay in human hN2 cells for Neurite Count, Mundy Lab (AID 2284219; active = hit-call score of the fitted dose curve at least 0.9, where 1 is the maximum)
Summary of the method: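 In this morphology assay, hNP1-derived neurons received test chemical 2 h post-plating and were fixed two days later in warm paraformaldehyde/sucrose containing Hoechst 33342. Neurites, labelled by rabbit anti-βIII-tubulin (1:800) and Alexa Fluor-488 (1:500), were counted automatically.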

[19] = CCTE_Mundy_HCI_hN2_NOG_NeuriteLength: CCTE's Neurite Outgrowth Assay in human hN2 cells for Neurite Length, Mundy Lab (AID 2284220; active = hit-call score of the fitted dose curve at least 0.9, where 1 is the maximum)
Summary of the method: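 Read-out is neurite length from high-content imaging of βIII-tubulin/Alexa Fluor-488-labelled neurons, referenced to DMSO controls.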

Measured: AC50

CCOc1ccc(C(C)(C)COCc2cccc(Oc3ccccc3)c2)cc1
inactive: [2] | [3] | [7] | [11] | [12] | [13]
active: [1] 1.92 µM | [4] 23.7 µM | [5] 26.8 µM | [6] 21.9 µM | [8] 3.81 µM | [9] 11.9 µM | [10] 15 µM

O=P(Oc1ccccc1)(Oc1ccccc1)Oc1ccccc1
inactive: [1] | [2] | [3] | [14]

C=CC(=O)OCC(CC)(COC(=O)C=C)COC(=O)C=C
active: [15] 2.98 µM | [16] 0.516 µM | [17] 1.46 µM

O=P1(N(CCCl)CCCl)NCCCO1 (stereo unspecified)
inactive: [4] | [5] | [6] | [7] | [8] | [9] | [10] | [18] | [19] | [11] | [12]

FC(F)(F)C(F)(C(F)(F)F)C(F)(F)C(F)(F)CC1CO1 (stereo unspecified)
inactive: [13] | [15] | [16] | [17]

O=S1(=O)OCC2C(CO1)C1(Cl)C(Cl)=C(Cl)C2(Cl)C1(Cl)Cl (stereo unspecified)
inactive: [1] | [2] | [3]
active: [15] 32.9 µM | [16] 1.55 µM | [17] 33 µM

O=c1ssc(Cl)c1Cl
active: [15] 6.76 µM | [16] 3.62 µM | [17] 6.42 µM

CC(Cl)CN(C)C (stereo unspecified)
inactive: [15] | [16] | [17]

CCOP(=S)(S)OCC
inactive: [15] | [17]
active: [16] 4.15 µM

O=C(O)C(F)(F)OC(F)(F)C(F)(F)OC(F)(F)C(=O)O
inactive: [15] | [16] | [17]

CC(O)C(F)(F)C(F)(F)F (stereo unspecified)
inactive: [15] | [16] | [17]

Cc1c([N+](=O)[O-])cc2c(c1[N+](=O)[O-])C(C)(C)CC2(C)C
active: [15] 33.2 µM | [16] 20 µM
inactive: [17]

OCC(F)(F)OC(F)(F)C(F)(F)OC(F)(F)CO
inactive: [15] | [16] | [17]

CC(C)Nc1ccc(Nc2ccccc2)cc1
active: [15] 2.89 µM | [16] 2.73 µM | [17] 4.22 µM

O=C(O)C=CC(F)(C(F)(F)F)C(F)(F)F
inactive: [15] | [16] | [17]

OCC(F)(F)OC(F)(F)C(F)(F)OC(F)(F)C(F)(F)OC(F)(F)CO
active: [16] 30 µM | [17] 38.4 µM
inactive: [15] | [17]

COC(=O)C(F)(F)C(F)(F)OC(F)(C(F)(F)F)C(F)(F)OC(F)=C(F)F (stereo unspecified)
inactive: [15] | [16] | [17]

O=C(O)C(F)(F)OC(F)(F)C(F)(F)OC(F)(F)F
inactive: [15] | [16] | [17]

CCOP(=S)(NC(C)C)Oc1ccccc1C(=O)OC(C)C (stereo unspecified)
active: [16] 14.2 µM | [17] 14.3 µM
inactive: [15]

N#Cc1cc([N+](=O)[O-])ccc1N
inactive: [15] | [16] | [17]

c1ccc2c(c1)sc1ccccc12
inactive: [15] | [16] | [17]

O=P(OCC(Br)CBr)(OCC(Br)CBr)OCC(Br)CBr (stereo unspecified)
active: [16] 16.9 µM | [17] 17.4 µM
inactive: [15]

COP(=O)(O)OC
inactive: [15] | [16] | [17]

O=C(O)C(F)(F)C(F)(F)C(=O)O
inactive: [15] | [16] | [17]

COP(N)(=S)OC
inactive: [15] | [16] | [17]

OCC(F)(F)OC(F)(F)C(F)(F)OC(F)(F)C(F)(F)OC(F)(F)F
active: [15] 30.7 µM and 43.3 µM | [16] 50.4 µM and 44.2 µM | [17] 46.6 µM and 45.2 µM

O=S(=O)(F)C(F)(F)C(F)(F)C(F)(F)C(F)(F)C(F)(F)C(F)(F)C(F)(F)C(F)(F)F
inactive: [15] | [16] | [17]

CCOP(=S)(OCC)SCS(=O)(=O)CC
inactive: [15] | [16] | [17]

N#Cc1c(-c2ccc(Cl)cc2)[nH]c(C(F)(F)F)c1Br
active: [15] 2.33 µM | [16] 0.309 µM | [17] 0.556 µM
